# Experimental data: PubChem BioAssay AID2447 (National Center for Advancing Translational Sciences (NCATS), 2010)
# The other results are listed elsewhere or left out. Records with an inconclusive call do not appear. Activity calls are given as the source filed them. Calls come from the whole dose curve.
# Assay: Cell Viability Secondary Assay for Inhibitors of the Interaction of Thyroid Hormone Receptor and Steroid Receptor Coregulator 2
# Conditions: HepG2 viability, ATP luminescence (CellTiter-Glo), 72 h
# From the text: NIH Molecular Libraries Probe Production Network [MLPCN] NIH Chemical Genomics Center [NCGC] MLPCN Grant: DK058080 Assay Provider: R. Kip Guy, St. Jude Children's Research Hospital NCGC Assay Overview: Thyroid receptor (TR) regulates many homeostatic processes including basal metabolism, cardiovascular function, body weight, and lipid trafficking. TR modulators are potential therapeutics for obesity and hyperlipidemias but current thyroid analogs have undesirable side effects, particularly cardiac stimulation. This secondary assay characterized compounds identified in the qHTS for Inhibitors of the Interaction of Thyroid Hormone Receptor and Steroid Receptor Coregulator 2 (PubChem AID 1485). The effect of compounds on the viability of HepG2 cells was assessed by measuring ATP levels.
# NCGC Assay Protocol Summary: HepG2 cells were grown to 80% confluence, collected, and cells were dispensed at 500 cells/25 ul/well into 384 well plates (Costar 3712). Following transfer of 100 nL compound (ranging from 2.5 nM to 50 uM), cells were incubated for 72 hours at 37 C and 5% CO2. Following this incubation, plates were equilibrated at ambient temperature for 30 min, 25 ul of CellTiter-Glo (Promega) was added and luminescence was detected by an EnVision (PerkinElmer) reader.
SMILES,Potency,outcome
CS(=O)(=O)c1ccc(C(=O)OCC(=O)N2CCNc3ccccc32)cc1[N+](=O)[O-],18 µM (active),
O=C(COC(=O)c1cccc([N+](=O)[O-])c1)NC1C2CC3CC(C2)CC1C3 (stereo not drawn),,inactive
CS(=O)(=O)c1ccc(C(=O)OCC(=O)N2CCC(c3ccccc3)CC2)cc1[N+](=O)[O-],8.9 µM (active),
